The text below walks through data of PubChem BioAssay.

The structures appear in SMILES notation. Active and inactive are the calls of the source.

Assay [1] is described as follows: small molecules captured by biotinylated probe aFSTL3 – biochemical, small-molecule microarray, fluorescence 635/667, stem cell growth factor project, primary screen (AID 1064).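 Also: measures binding of the biotinylated anti-FSTL3 antibody to printed compounds.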 Particulars: higher = more signal.
Assay [2] can be described thus: binders from COS7 lysate, DM2A8 probe, primary screen, torsin A project, cell lysate, small-molecule microarray, fluorescence 635/667 (AID 1065). Particulars: higher = more signal, COS7 lysate expressing mutant human TOR1A.
Assay [3] can be described thus: small molecules captured by biotinylated probe aFGF2 – biochemical, small-molecule microarray, fluorescence 635/667, stem cell growth factor project, primary screen (AID 1067).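 Also: measures binding of biotinylated aFGF2 protein to printed compounds on slides; z-score merges feature fluorescence and signal-to-noise across triplicate slides.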 Particulars: higher = more signal.
The nature of assay [4]: small molecules captured by biotinylated probe aFGF10 – biochemical, small-molecule microarray, fluorescence 635/667, stem cell growth factor project, primary screen (AID 1071).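 Also: score merges 667 nm spot intensity and signal to noise from triplicate slides.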 Particulars: higher = more signal.
The target of assay [5] is Neurogenic locus notch homolog protein 2 (Homo sapiens) (UniProt Q04721). The assay is described as follows: small molecules binding Notch2 protein – biochemical, small-molecule microarray, 635 nm fluorescence, stem cell growth factors, primary screen (AID 1073). Particulars: higher = more signal.
Assay [6] concerns the target Pro-neuregulin-1, membrane-bound isoform (Homo sapiens) (UniProt Q02297). The assay is described as follows: small molecules binding neuregulin-1 protein – biochemical, small-molecule microarray, fluorescence 635/667, psychiatric disease protein project, primary screen (AID 1075).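 Also: score combines 667 nm spot fluorescence with signal to noise.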 Particulars: NRG1 binding, 635 nm fluorescence, higher = more signal.
Assay [7] has as its system Neuregulin-1 EGF-like domain. Kind of assay: small molecules binding NRG1 EGF domain – biochemical, small-molecule microarray, 635 nm fluorescence, primary screen (AID 1081).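 Also: binding of the protein to compounds printed on small-molecule microarray slides.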 Particulars: higher = more signal.
Assay [8] in a line: FRG1 expression reporter modulators in myotubes – cell-based, C2C12 myotubes, firefly/Renilla luciferase, luminescence, FRG1 inhibition for FSHD, primary screen (AID 1084). Particulars: FRG1 promoter luciferase, higher = more signal, called active from +8 up or from −8 down.
Assay [9] can be described thus: small molecules captured by biotinylated probe aFST – biochemical, small-molecule microarray, fluorescence 635/667, stem cell growth factor project, primary screen (AID 1086).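 Also: score merges 667 nm fluorescence with signal-to-noise of each printed compound spot.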 Particulars: higher = more signal.
Assay [10] in a line: binders of probe aHhip on microarray, primary screen, stem cell growth factor project, biochemical, small-molecule microarray, fluorescence 635/667 (AID 1087).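 Also: score merges spot fluorescence at 667nm with spot signal to noise ratio.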 Particulars: higher = more signal.
Assay [11] deals with PRMT1 (protein arginine N-methyltransferase 1). Kind of assay: small molecules binding arginine methyltransferase PRMT1 – biochemical, small-molecule microarray, 635 nm fluorescence, primary screen (AID 1088).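 Also: binding of Prmt1 protein to compounds spotted on small-molecule microarray slides.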 Particulars: higher = more signal.
Assay [12] can be described thus: growth effects on S. cerevisiae YJM789 – YJM789 clinical isolate, OD600, 24 h, basal, primary screen (AID 1089).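 Also: growth of clinical yeast isolate S. cerevisiae YJM 789 seeded 1000 cells per well; test concentration not given here.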 Particulars: higher = more signal, called active from +8 up or from −8 down.
Assay [13] can be described thus: S. pombe growth modifiers, basal conditions – strain 972, OD600, 24 h, no modulator, primary screen (AID 1090).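 Also: basal condition with compound alone and no growth modifier present; test concentration not given here.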 Particulars: S. pombe 972 growth, higher = more signal, called active from +8 up or from −8 down.
A short description of assay [14]: budding yeast growth modifiers under rapamycin – strain BY4716, OD600, 96 h, primary screen (AID 1091). Also: test concentration not given here. Particulars: S. cerevisiae BY4716 + rapamycin, higher = more signal, called active from +8 up or from −8 down.
For assay [15], the target named is Torsin-1A-interacting protein 2 (Homo sapiens) (UniProt Q8NFQ8). Kind of assay: small molecules binding lysate-expressed LULL1 – cell lysate, human LULL1 lysate, 635/667 nm fluorescence, primary screen (AID 1092).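 Also: probe is lysate of COS7 cells overexpressing human LULL1; score merges per-feature 667 nm fluorescence with signal-to-noise.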 Particulars: small-molecule microarray, hLULL1 lysate binding, 635 nm fluorescence; higher = more signal.
Assay [16] can be described thus: optical density change of DRC41 E. coli – strain DRC41, OD650, 24 h, E. coli filamentation project, primary screen (AID 1093).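 Also: MC1000 strain lacking acrAB efflux and sulA so SOS filamentation is blocked; test concentration not given here.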 Particulars: E. coli DRC41 growth, higher = more signal, called active from +8 up or from −8 down.
The nature of assay [17]: probe aLefty2 binding to arrayed compounds – biochemical, biotinylated probe, 635/667 nm fluorescence, primary screen (AID 1094).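 Also: score merges spot fluorescence near 667 nm with spot signal-to-noise ratio.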 Particulars: small-molecule microarray, higher = more signal.
Assay [18] has as its system Noggin (protein binding on small-molecule microarray). The assay is described as follows: small molecules binding Noggin protein – biochemical, 635/667 nm fluorescence, primary screen (AID 1095).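 Also: score merges 667 nm feature fluorescence with signal to noise over triplicate slides.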 Particulars: 635 nm fluorescence, higher = more signal.
The target of assay [19] is Neurogenic locus notch homolog protein 3 (Homo sapiens) (UniProt Q9UM47). The assay is described as follows: small molecules binding NOTCH3 protein – biochemical, 635/667 nm fluorescence, primary screen (AID 1096). Particulars: small-molecule microarray, 635 nm fluorescence, higher = more signal.
Assay [20] is described as follows: probe aEGFR binding to arrayed compounds – biochemical, biotinylated probe, 635/667 nm fluorescence, primary screen (AID 1097).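 Also: probe is a biotinylated anti-EGFR antibody binding compounds printed on slides; score combines fluorescence near 667 nm and signal to noise of each spot.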 Particulars: small-molecule microarray, higher = more signal.

Chain of Pro-neuregulin-1, membrane-bound isoform (Homo sapiens) (Q02297 whole entry, looked up, the tested form may be a part, canonical isoform): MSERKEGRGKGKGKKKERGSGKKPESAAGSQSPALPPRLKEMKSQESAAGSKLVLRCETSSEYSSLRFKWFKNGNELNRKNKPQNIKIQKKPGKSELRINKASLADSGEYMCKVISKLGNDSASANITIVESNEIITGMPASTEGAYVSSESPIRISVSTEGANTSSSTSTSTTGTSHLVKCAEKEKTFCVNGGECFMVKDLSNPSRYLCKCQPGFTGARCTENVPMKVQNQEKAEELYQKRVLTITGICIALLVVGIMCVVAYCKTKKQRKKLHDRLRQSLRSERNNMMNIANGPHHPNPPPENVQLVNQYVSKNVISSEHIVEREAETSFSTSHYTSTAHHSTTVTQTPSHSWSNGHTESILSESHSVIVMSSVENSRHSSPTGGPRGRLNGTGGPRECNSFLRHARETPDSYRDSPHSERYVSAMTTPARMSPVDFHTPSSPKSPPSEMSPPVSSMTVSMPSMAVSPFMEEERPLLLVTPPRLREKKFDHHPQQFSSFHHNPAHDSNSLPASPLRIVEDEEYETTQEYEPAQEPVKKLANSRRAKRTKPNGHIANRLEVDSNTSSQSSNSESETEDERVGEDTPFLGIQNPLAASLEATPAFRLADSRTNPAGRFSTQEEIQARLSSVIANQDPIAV
Chain of Torsin-1A-interacting protein 2 (Homo sapiens) (Q8NFQ8 whole entry, looked up): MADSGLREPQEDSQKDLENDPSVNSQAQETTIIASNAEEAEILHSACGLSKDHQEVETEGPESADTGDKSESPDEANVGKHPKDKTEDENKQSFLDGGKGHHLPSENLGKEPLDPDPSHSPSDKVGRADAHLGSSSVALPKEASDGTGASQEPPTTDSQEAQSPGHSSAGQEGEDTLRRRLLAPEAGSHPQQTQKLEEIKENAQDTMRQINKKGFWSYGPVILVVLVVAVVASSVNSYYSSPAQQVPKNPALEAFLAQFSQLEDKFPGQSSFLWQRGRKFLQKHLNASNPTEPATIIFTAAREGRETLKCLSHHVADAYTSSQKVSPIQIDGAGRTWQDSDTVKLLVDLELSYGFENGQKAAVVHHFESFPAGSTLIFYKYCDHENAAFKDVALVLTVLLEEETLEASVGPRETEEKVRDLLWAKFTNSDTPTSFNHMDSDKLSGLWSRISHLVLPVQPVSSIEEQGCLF
Chain of Neurogenic locus notch homolog protein 3 (Homo sapiens) (Q9UM47 whole entry, looked up): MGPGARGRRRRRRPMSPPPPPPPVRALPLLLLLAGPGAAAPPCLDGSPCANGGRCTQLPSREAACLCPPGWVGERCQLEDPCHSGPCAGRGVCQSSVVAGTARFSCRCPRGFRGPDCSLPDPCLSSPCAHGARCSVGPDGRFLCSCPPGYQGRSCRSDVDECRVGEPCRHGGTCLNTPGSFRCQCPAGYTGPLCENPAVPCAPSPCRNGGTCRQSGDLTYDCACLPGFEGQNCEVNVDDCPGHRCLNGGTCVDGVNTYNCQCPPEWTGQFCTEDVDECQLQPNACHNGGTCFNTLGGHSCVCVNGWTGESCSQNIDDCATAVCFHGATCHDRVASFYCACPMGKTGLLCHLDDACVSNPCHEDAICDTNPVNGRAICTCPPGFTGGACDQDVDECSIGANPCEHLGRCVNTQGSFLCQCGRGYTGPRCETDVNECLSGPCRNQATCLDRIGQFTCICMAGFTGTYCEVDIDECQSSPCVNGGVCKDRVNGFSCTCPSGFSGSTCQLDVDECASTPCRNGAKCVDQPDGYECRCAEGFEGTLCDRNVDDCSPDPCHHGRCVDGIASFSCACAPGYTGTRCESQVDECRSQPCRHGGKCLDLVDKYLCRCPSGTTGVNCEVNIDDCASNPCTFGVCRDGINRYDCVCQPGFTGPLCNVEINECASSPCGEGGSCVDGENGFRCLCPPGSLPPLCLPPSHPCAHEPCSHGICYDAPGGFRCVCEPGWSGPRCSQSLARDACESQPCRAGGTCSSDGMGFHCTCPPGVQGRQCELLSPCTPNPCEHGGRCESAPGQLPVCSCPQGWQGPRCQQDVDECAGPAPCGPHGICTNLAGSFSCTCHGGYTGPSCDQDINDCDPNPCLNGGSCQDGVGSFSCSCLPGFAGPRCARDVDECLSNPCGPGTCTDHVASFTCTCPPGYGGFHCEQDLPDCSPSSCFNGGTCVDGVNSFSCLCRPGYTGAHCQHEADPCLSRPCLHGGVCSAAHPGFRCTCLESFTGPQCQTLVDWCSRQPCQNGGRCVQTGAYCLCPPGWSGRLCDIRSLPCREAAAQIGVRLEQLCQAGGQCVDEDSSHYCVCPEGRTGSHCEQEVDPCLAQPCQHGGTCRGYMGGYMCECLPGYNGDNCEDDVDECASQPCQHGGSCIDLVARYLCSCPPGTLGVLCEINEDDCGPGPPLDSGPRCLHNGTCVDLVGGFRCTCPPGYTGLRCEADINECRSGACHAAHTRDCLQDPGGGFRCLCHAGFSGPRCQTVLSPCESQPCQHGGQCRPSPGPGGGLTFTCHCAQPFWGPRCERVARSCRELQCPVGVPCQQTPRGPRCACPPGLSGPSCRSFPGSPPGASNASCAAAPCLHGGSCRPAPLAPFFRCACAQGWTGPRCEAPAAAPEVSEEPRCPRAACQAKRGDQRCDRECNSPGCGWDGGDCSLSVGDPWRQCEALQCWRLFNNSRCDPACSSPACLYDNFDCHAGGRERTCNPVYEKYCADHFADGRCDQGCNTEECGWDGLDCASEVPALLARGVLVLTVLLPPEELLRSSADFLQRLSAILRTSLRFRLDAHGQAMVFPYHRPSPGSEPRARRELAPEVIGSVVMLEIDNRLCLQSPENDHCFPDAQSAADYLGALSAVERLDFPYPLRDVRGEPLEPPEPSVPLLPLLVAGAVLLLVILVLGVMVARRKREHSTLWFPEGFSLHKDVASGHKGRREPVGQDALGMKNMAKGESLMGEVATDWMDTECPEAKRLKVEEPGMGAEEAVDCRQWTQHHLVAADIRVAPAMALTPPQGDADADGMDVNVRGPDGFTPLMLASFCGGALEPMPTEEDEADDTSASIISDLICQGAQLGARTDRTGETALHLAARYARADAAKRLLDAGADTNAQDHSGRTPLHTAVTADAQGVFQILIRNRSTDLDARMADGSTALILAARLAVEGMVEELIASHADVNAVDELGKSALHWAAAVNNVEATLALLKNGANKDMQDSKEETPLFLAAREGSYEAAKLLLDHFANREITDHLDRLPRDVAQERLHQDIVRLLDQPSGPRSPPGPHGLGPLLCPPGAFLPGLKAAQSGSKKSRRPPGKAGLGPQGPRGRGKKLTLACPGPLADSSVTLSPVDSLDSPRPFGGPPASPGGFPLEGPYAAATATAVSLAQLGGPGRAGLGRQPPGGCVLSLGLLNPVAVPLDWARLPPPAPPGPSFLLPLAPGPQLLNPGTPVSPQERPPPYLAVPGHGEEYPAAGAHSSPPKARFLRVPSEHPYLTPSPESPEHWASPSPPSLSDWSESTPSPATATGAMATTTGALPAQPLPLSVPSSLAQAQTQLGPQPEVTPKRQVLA

In the case of `C=C(CCCC)/C(=C/C[C@H](OC(C)=O)c1cccc(OCCO)c1)c1cc(C(=O)OC)ccc1OC`, the composite z-score in assay [1] is 0.0336; in assay [2] it was -0.325; in [3], -0.0852; in assay [4], -0.0418; in assay [5] it was -0.393; in [6], -0.578. Besides, the composite z-score in [7] was 0.131; in assay [9], -0.221; in [10], -0.201; in assay [11], 0.326; in assay [15], 0.628; in [17] it was -0.101. Further, the composite z-score in assay [18] was 1.04; in [19] it was 0.195; in assay [20], -0.154. In addition, the z-score in [8] was -0.502 (inactive); in assay [12], 0.117 (inactive); in assay [13], -0.602 (inactive); in assay [14], -0.894 (inactive); in assay [16] it was 1.01 (inactive).

`COC(=O)[C@@]1(Cc2ccc(F)cc2)[C@H]2c3cc(C(=O)N4CCCC4)n(CCO)c3C[C@H]2CN1C(=O)c1ccccc1`: the composite z-score in assay [1] was 0.0451; in [2] it was -0.124; in [3], 0.153; in [4], 0.603; in assay [5], 1.64; in assay [6], 1.06. In addition, the composite z-score is 1.26 in assay [7]; 0.537 in assay [9]; 0.628 in [10]; -1.09 in assay [11]; 2.88 in assay [15]; 0.335 in assay [17]. Besides, the composite z-score worked out at 0.4 in assay [18], 0.517 in assay [19] and 0.0753 in [20]. Moreover, the z-score was 0.383 (inactive) in assay [8]; -0.215 (inactive) in assay [12]; 1 (inactive) in [13]; -0.164 (inactive) in assay [14]; 0.208 (inactive) in assay [16].

With `COc1ccc(C(O)C2C=CC3C(=O)N(C)C(=O)C3N2Nc2ccc([N+](=O)[O-])cc2[N+](=O)[O-])cc1OCc1ccccc1` (stereo not given), the composite z-score is -0.0125 in assay [1]; 0.216 in [2]; 0.258 in assay [3]; 0.975 in assay [4]; 1.6 in [5]; 0.875 in assay [6]. Besides, the composite z-score in assay [7] is 1.27; in assay [9], 1.04; in [10], -0.0296; in [11], 1.35; in assay [15] it was 2.96; in [17] it was 0.468. Also, the composite z-score in assay [18] turned out to be 0.0404; in assay [19], 1.06; in assay [20], 0.349. The z-score in assay [8] is 0.37 (inactive); in assay [12], 0.932 (inactive); in assay [13], 1.01 (inactive); in assay [14], 0.839 (inactive); in [16], -0.636 (inactive).

Consider `CO[C@H]1O[C@H](CO)[C@@H](OC(=O)Nc2ccc(C(F)(F)F)cc2)[C@H](OC(=O)Nc2ccccc2-c2ccccc2)[C@@H]1OC(=O)Nc1ccccc1-c1ccccc1`, for which the composite z-score in assay [1] was 0.433; in assay [2] it was 1.65; in assay [3], -0.0262; in assay [4], 0.94; in assay [5] it was 1.56; in [6] it was 1.77. Besides, the composite z-score in [7] is 1.29; in assay [9] it was 1.32; in assay [10] it was -0.146; in [11], 1.54; in assay [15] it was 2.4; in [17], 0.33. In addition, the composite z-score is 1.32 in assay [18], 1.02 in assay [19] and 0.0752 in [20]. Further, the z-score in assay [8] is -0.228 (inactive); in assay [12] it was 0.94 (inactive); in assay [13], 1.25 (inactive); in [14] it was 4.92 (inactive); in assay [16], 0.193 (inactive).

As for `COCCOC(=O)N1C(=O)[C@@]2(c3cc(C#CC4=CCCCC4)ccc31)[C@H](c1ccc(OCCO)cc1)N1[C@H](c3ccccc3)[C@H](c3ccccc3)OC(=O)[C@H]1[C@@H]2C(=O)N1CCCCCCC1`, the composite z-score in [1] turned out to be 2.32; in assay [2] it was 0.945; in assay [3] it was 0.303; in [4], 0.474; in assay [5], 1.37; in assay [6], 1.07. In addition, the composite z-score in [7] was 1.13; in [9], 2.12; in [10], 1.9; in assay [11] it was 1.54; in assay [15] it was 2.96; in assay [17], 1.18. Further, the results for the composite z-score in [18], in assay [19] and in assay [20] were 1.21, 1.07 and 0.604, respectively. The z-score was -1.62 (inactive) in assay [8]; -1.06 (inactive) in [12]; -0.301 (inactive) in assay [13]; 1.89 (inactive) in assay [14]; 3.25 (inactive) in [16].
